# D1 antagonist = Antagonist of Human D 1 Dopamine Receptor: qHTS; activity change, negative = inhibition, % at 10 µM; actives 3.2% (n = 360,000); HEK293 TREx D1 cells, calcium flux, dopamine EC80; stronger effect = lower value; in the data active = activity change below about -30%; note: % is set by controls: 0 for no effect and ±100 for the full control effect
# Target sequence (P21728 whole entry, looked up): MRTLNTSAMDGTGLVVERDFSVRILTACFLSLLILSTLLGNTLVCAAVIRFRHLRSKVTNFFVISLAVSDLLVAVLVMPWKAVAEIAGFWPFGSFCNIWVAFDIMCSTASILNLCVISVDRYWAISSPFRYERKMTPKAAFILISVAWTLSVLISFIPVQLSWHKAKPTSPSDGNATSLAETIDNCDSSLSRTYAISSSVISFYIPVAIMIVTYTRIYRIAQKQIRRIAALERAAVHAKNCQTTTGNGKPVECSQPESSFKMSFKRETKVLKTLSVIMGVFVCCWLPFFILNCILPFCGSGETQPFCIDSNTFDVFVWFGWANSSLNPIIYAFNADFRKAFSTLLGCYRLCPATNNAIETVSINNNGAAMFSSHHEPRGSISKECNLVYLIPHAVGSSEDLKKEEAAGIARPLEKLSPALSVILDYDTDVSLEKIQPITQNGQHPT
#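 HEK293 T-REx cells expressing inducible, force-coupled D1 receptor; no-wash Ca dye, 30–90 min RT. Cmpd → 180 s read at 1 Hz → EC80 DA → 180 s read.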
# DRD3 agonist = qHTS of D3 Dopamine Receptor Agonist: qHTS | actives 0.58% (n = 410,000) | max activation, % | D3R DiscoveRx beta-arrestin cells, luminescence, 90 min | D(3) dopamine receptor (Homo sapiens), P35462; in the data active = max activation above about 30%; note: 0% is about no effect
#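 Agonist-mode cell screen: cells plated at 1500/well and incubated overnight at 37 °C, then exposed to library compounds for 90 min at 37 °C. Detection reagent was added for 30–60 min at room temperature, and luminescence was read.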
# D3 antag = qHTS of D3 Dopamine Receptor Antagonist: qHTS. D(3) dopamine receptor (Homo sapiens), P35462. D3R cells, DiscoveRx beta-arrestin luminescence, antagonist mode; stronger effect = lower value. max response, negative = inhibition, %. actives 2.5% (n = 360,000). AID 652054, 2013; in the data active = max response below about -50%; inconclusive = no clear call, values can overlap the other calls; note: % is set by controls: 0 for no effect and ±100 for the full control effect
#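 Cells expressing the human receptor were seeded at 1500 cells/well, incubated overnight at 37 degrees C in 5% CO2, then exposed to library compounds with dopamine controls for 90 minutes at 37 degrees C before luminescent detection.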
# D1 agonist = Allosteric Agonists of the Human D1 Dopamine Receptor: qHTS; D(1A) dopamine receptor (Homo sapiens), P21728; AID 504660, 2011; actives 1% (n = 360,000); activation, % at 2 µM; HEK293 T-REx D1 cells, calcium flux, agonist mode; in the data active = activation above about 30%; note: 0% is about no effect
#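 Inducible HEK293 T-REx D1 cells, force-coupled to calcium signalling, were plated at 4000 cells/well with tetracycline and held overnight at 30 C. After no-wash calcium dye loading, compound-evoked calcium rise over 180 s flagged agonists.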
# D1 PAM = Potentiators of Human D1 Dopamine Receptor: qHTS; D(1A) dopamine receptor (Homo sapiens), P21728; HEK293 TREx D1 cells, calcium flux, dopamine EC20 potentiation; potentiation, % at 10 µM; actives 0.036% (n = 360,000); AID 504651, 2011; in the data active = potentiation above about 30%; note: 0% is about no effect
# * = called active by the depositor; ? = inconclusive; . = not tested or not shown. Shown are actives, neighbours in structure and some others; about 6% of the full set was active somewhere.
SMILES,D1 antagonist,DRD3 agonist,D3 antag,D1 agonist,D1 PAM
CC1(C(=O)NS(=O)(=O)c2cccc(C#N)c2)CCN1C(=O)Cc1ccc(-c2ccccc2)cc1 (centres undefined),.,4,-15,.,.
Cc1cc(N2CCN(C)CC2)nc(=S)[nH]1,9,-17,-81*,1,3
COc1ccc(OCc2n(CC(=O)OC3CC(C)CCC3C(C)C)c3ccccc3[n+]2C)cc1 (centres undefined),20,-24,?,34*,-10
C=CC[C@]12CCc3ccccc3C1N(c1ccc(C(=O)OCC)cc1)C2=O (some centres undefined),.,0,31,12,-3
CCOc1ccccc1NC(=O)CCNC(=O)N1CC(=O)Nc2ccccc21,.,-3,2,.,.
Cc1ccc(CN2CCC(CO)(CC3CCCCO3)CC2)o1 (centres undefined),7,-13,-63*,0,5
Cc1cc(C)cc(N(C(=O)c2nsc(Cl)c2Cl)C(C(=O)NC2CCCC2)c2ccc(O)cc2)c1 (centres undefined),5,-20,-12,1,-5
CCOc1ccc(C(CC(=O)O)NC(=O)C(CC)c2ccccc2)cc1 (centres undefined),-19,2,6,2,-3
COc1ccc(NC(=O)C2(C)CCN2CCc2ccccc2)cc1OC (centres undefined),.,72*,2,.,.
COc1ccc(-c2nc(NC(C)=O)sc2-c2ccccc2)cc1,-32*,-2,-10,3,-14
CCc1nc2ccc(C(=O)N(CC)CCN(C)C)cn2c1N(C)Cc1cccs1,.,-15,-18,.,.
N#CC1=C(N)OC2=C(CC/C2=C\c2ccccc2Cl)C1c1ccccc1Cl (centres undefined),1,-1,0,35*,-6
O=S(=O)(c1ccccc1)[C@@]1(c2ccccc2)C[C@@H]2ON=C(c3cccc(-c4ccccc4)c3)[C@@H]2C1,2,11,20,2,7
COc1ccc(/C=N/NC(=O)CCCOc2ccc(Cl)cc2Cl)cc1,-32*,3,-21,3,-6
Cc1ccc(C(C)C)c(OCCCn2c(=O)oc3ccccc32)c1,5,4,.,33*,-2
O=C(c1ccc(F)cc1)C1CCN(Cc2ccccc2)CC1,.,-9,-86*,.,.
CCCCCCCCN1C(=O)[C@H](CC(=O)NCc2ccc(OC)c(OC)c2)C[C@@]2(C(=O)OCC)CCCC=C12,.,-5,-15,.,.
O=C(Nc1ccc(C(=O)NCCCN2CCCCC2)cc1)C1=CSCCO1,13,-5,12,2,-3
Cc1cc2ccccn2c1C(C[N+](=O)[O-])c1ccc(N(C)C)cc1 (centres undefined),1,6,0,42*,-2
CC1(c2ccc(OC(F)F)cc2)NC(=O)N(CC(=O)Nc2ccc(Cl)cc2F)C1=O (centres undefined),-13,-6,-8,36*,0
CCN(CC)S(=O)(=O)c1ccc2nc(NC(=O)c3cccs3)sc2c1,-1,-7,-56*,10,15
O=C(NCc1ccccc1)C1Cc2c(-c3cccc(F)c3)ccnc2O1 (centres undefined),.,-8,-50*,.,.
COc1cc(C(=O)OCCNC(=O)c2ccncc2)cc(OC)c1OC,-39*,-4,11,1,-5
CC1=NN(C(N)=S)C(=O)C1N=Nc1ccc(F)cc1 (centres undefined),-20,-3,-3,6,-4
Cc1ccc(N(C)S(=O)(=O)c2cccc(C(=O)Nc3ccc(N4CCOCC4)cc3)c2)cc1,-39*,-4,0,3,-7
SMILES,D1 antagonist,DRD3 agonist,D3 antag,D1 agonist,D1 PAM
C/C=C\C=C/C(=O)Nc1cccc(C2=NOC3(C2)C[C@@H](C(N)=O)N(C(=O)CCCCC)C3)c1 (some centres undefined),3,11,46,1,0
O=C(Nc1ccc(Cl)cc1)Nc1nnc(-c2ccncc2)s1,-7,49*,27,12,2
CCc1ccc2oc(C(=O)Nc3cccc(C(F)(F)F)c3)cc(=O)c2c1,-16,2,.,3,1
COc1ccc(CN2CCc3ccccc3C2)c(OC)c1,7,-14,-65*,1,-4
COc1cccc(CNC(=O)c2ccc(CN3CC(=O)N4CCCCC4C3=O)cc2)c1 (centres undefined),-1,-1,.,0,-2
CC1=Nc2ccccc2/C1=C/c1sc(=S)n(-c2cccc(C(=O)O)c2)c1O,-5,-1,?,49*,3
O=C(NC[C@@H]1CCCO1)c1cccc2c1C(=O)c1ccc(N3CCOCC3)cc1S2(=O)=O,.,27,72,.,.
CCOc1ccc(C(C)NC(=S)NCc2ccc(Cl)cc2)cc1 (centres undefined),.,-3,-11,35*,-5
CCCc1ccc(C(C)NC(=S)NCc2ccc(F)cc2)cc1 (centres undefined),-1,6,-12,80*,-5
COC(=O)CCC(=O)NNC(=O)c1cccc(Br)c1,-38*,1,-6,2,-4
Cc1cc[n+](CC(=O)N2CCCc3ccccc32)cc1,12,-26,-66*,4,-6
CCn1cc(C(=O)N2CCN(c3ccccc3)CC2)c(=O)c2cc(S(=O)(=O)N(C)C3CCCCC3)ccc21,-19,0,.,1,-1
Cc1c(C=Nc2ccc(S(=O)(=O)N(C)C)cc2)c(O)[nH]c(=O)c1C#N,.,1,9,.,.
Nc1[nH]ncc1S(=O)(=O)c1ccccc1,-8,4,21,3,-2
Cc1ccc(N(CC(=O)NC(C)(C)C)C(=O)CS(=O)CC(=O)Nc2ccc(F)cc2)cc1 (centres undefined),2,-11,-10,1,0
OC1(c2ccc(OC(F)F)cc2)CSC(=Nc2cccnc2)N1Cc1ccco1 (centres undefined),-14,57*,93,6,6
CCCCCOc1c(Cl)cc(C(=O)N(Cc2ccc(C)o2)C2CCS(=O)(=O)C2)cc1Cl (centres undefined),14,1,.,30*,-2
O=C(O)/C(=C\c1ccc(Cl)cc1)c1ccc(F)cc1,-1,0,5,1,-2
